Inconclusive results are not listed. Unmarked numbers belong to inactive results. The source made the active and inactive calls. Calls follow the shape of the dose curve; as a rule, active = well fitted activation curve with a large enough effect; inconclusive = small, poorly fitted or top-dose-only effect; inactive = no such curve, though single readings can be large or run the other way. Positions of bridges follow the written chain, without caps; N, C: chain ends. Non-standard residues stand in square brackets, D forms with d. Residues, ends and D or L forms follow the SMILES beside them. hArg = N=C(N)NCCCC[C@H](N)C(=O)O; Mpa = O=C(O)CCS
Biological target: Cellular tumor antigen p53 (Homo sapiens) (UniProt P04637)
Experiment: Primary qHTS for small molecule compounds that upregulate eGFP-tagged delta133p53alpha (in N-terminal) cells. (AID 2060322); also: nearly all actives have a fitted effect of over 75% in size;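 as to activation: series mostly up to about 56 µM; 0% = DMSO vehicle and 100% = reference activator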
Settings: NCI-H358 eGFP-delta133p53alpha fluorescence, 24 h; activation: hits give high values
Method in brief: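 NCI-H358 cells pre-induced 24 h with 10 ng/ml doxycycline for eGFP-delta133p53alpha, plated dox-free and exposed 24 h at 37C to titrated compounds. Fixed, Hoechst-stained; gated GFP peak intensity by laser scanning cytometry, normalized to DMSO (0%) and 57.5 uM 5-azacytidine (100%).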
Potency is read from the fitted curve at half-maximal effect.

Cellular tumor antigen p53 (Homo sapiens), sequence (P04637 whole entry, looked up): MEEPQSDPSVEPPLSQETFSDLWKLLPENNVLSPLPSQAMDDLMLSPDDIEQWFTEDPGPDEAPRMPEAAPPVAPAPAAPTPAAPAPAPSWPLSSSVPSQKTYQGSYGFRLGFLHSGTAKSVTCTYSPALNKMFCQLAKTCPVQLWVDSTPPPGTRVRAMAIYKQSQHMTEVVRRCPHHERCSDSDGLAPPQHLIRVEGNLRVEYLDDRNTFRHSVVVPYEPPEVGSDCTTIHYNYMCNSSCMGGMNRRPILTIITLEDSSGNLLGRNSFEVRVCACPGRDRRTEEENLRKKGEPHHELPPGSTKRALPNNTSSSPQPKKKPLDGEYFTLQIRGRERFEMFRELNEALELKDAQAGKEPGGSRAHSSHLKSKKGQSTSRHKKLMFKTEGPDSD

Q: How did the activation turn out when `O=C(NCCc1c[nH]c2ccccc12)c1cccnc1` was run?
A: 10.9%

Q: `COC(=O)CCCCC(CCSS/C(CCO)=C(\C)N(C=O)Cc1cnc(C)nc1N)SC(C)=O` (stereo not drawn) was tested. Which activation did it give?
A: 10%

Q: For `O=C1C(c2[nH]c3ccccc3c2O)=Nc2ccccc21`, which activation is on record?
A: -0.565%

Q: For `Cc1cc(C)c(NC(=O)CN(CC(=O)O)CC(=O)O)c(C)c1Br`, which activation is on record?
A: -11.9%

Q: `N#CC(=C(N)Sc1ccc(N)cc1)c1ccccc1C(F)(F)F` was tested. Which activation did it give?
A: 19.5%

Q: For `CN1CCN(c2c(F)cc3c(=O)c(C(=O)O)cn4c3c2OCN4C)CC1`, which activation is on record?
A: -9.21%

Q: For `COC(=O)C1=CO[C@@H](O)[C@@H]2C(CO)=CC[C@@H]12`, which activation is on record?
A: 4.38%

Q: How did the activation turn out when `CC(O)=C(C#N)C(=O)Nc1ccc(C(F)(F)F)cc1` was run?
A: 11.7%

Q: With `Clc1ccc2c(c1)Nc1ccccc1S2` as the compound, how does the activation read?
A: 20.9%

Q: With `O=C(c1cccc(Br)c1)N1CCC(N2CCCC2)CC1` as the compound, how does the activation read?
A: -15.6%

Q: `CN=C(NC#N)NCCSCc1csc(N=C(N)N)n1` was tested. Which activation did it give?
A: 9.6%

Q: With `CCCCC/C(C=O)=C\c1ccccc1` as the compound, how does the activation read?
A: 19.8%

Q: `COc1cc(C=C2CCC/C(=C\c3ccc(O)c(OC)c3)C2=O)ccc1O` was tested. Which Potency did it give?
A: 19.5 µM (active)

Q: With `CCCCCCCC/C=C\CCCCCCCCN` as the compound, how does the activation read?
A: -16.7%

Q: For `CC(=O)OCC(=O)[C@@]12N=C(C)O[C@H]1C[C@H]1[C@@H]3CCC4=CC(=O)C=C[C@]4(C)[C@@H]3[C@@H](O)C[C@@]12C`, which activation is on record?
A: -1.97%

Q: Which activation does the source give for `C[C@]12CCC(=O)C=C1[C@@H]1CC1[C@H]1[C@H]3[C@@H]4C[C@H]4[C@@]4(CCC(=O)O4)[C@@]3(C)CC[C@H]12` (stereo partly drawn) here?
A: 8.34%

Q: With `NC(=O)[C@@H]1CSSCCC(=O)N[C@@H](CCCCN=C(N)N)C(=O)NCC(=O)N[C@@H](CC(=O)O)C(=O)N[C@@H](Cc2c[nH]c3ccccc23)C(=O)N2CCC[C@H]2C(=O)N1` ([Mpa][hArg]GDWPC-NH2; disulfide 1-7) as the compound, how does the activation read?
A: 2.82%

Q: How did the activation turn out when `COc1cc(C(=O)NCc2ccc(OCCN(C)C)cc2)cc(OC)c1OC` was run?
A: 1.67%

Q: For `Cc1cc(C(C)(C)C)c(O)c(C(C)(C)C)c1`, which Potency is on record?
A: 21.9 µM (active)

Q: Which activation does the source give for `Cc1cn([C@H]2C[C@H](F)[C@@H](CO)O2)c(=O)[nH]c1=O` here?
A: 0.837%

Q: For `Oc1cc(O)cc(C=Cc2ccc(O)c(O)c2)c1`, which activation is on record?
A: 8.33%

Q: For `Cc1ccc(Cl)c(OCC(O)CNC(C)(C)C)c1` (stereo not drawn), which activation is on record?
A: -2.51%

Q: For `CC(C)(O)[C@H]1CC[C@@](C)([C@H]2[C@@H](O)C[C@@]3(C)[C@@H]4C[C@H](O[C@@H]5O[C@H](CO)[C@@H](O)[C@H](O)[C@@H]5O)[C@H]5C(C)(C)[C@@H](O[C@@H]6OC[C@@H](O)[C@H](O)[C@@H]6O)CC[C@@]56C[C@@]46CC[C@]23C)O1`, which activation is on record?
A: 10.3%
